Active and inactive are the calls of the source. How the source made its calls: active means hit-call score of the fitted dose curve at least 0.9, where 1 is the maximum; inactive means score below 0.9.
Tests used:
Settings in all cases: mRNA level, 48 h; actives raise or lower the signal
[1] = read-out: DNA damage-inducible transcript 3 (DDIT3), DDIT3 (gene 1649); experiment: LTEA_HepaRG_DDIT3: Life Technologies and Expression Analysis (LTEA) Assay for DNA damage-inducible transcript 3 (DDIT3) using HepaRG (AID 2283488)
Method in brief: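 Changes in DDIT3 transcript, in either direction relative to 0.5% DMSO vehicle, were quantified by TaqMan qRT-PCR after 48 h chemical exposure of HepaRG cells at 8 concentrations, maximum 100 uM.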

[2] = read-out: Pro-epidermal growth factor (Homo sapiens) (UniProt P01133); experiment: LTEA_HepaRG_EGF: Life Technologies and Expression Analysis (LTEA) Assay for Epidermal growth factor (EGF) using HepaRG (AID 2283489)
Method in brief: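 Differentiated human HepaRG cells, plated 48 h then switched to serum-free induction medium, were exposed for 48 h to test chemicals (8-point half-log series, top 100 uM, 0.5% DMSO). EGF mRNA was quantified by qRT-PCR, normalized to ACTB, GAPDH, POLR2A.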

[3] = read-out: Ezrin (EZR), EZR (gene 7430); experiment: LTEA_HepaRG_EZR: Life Technologies and Expression Analysis (LTEA) Assay for Ezrin (EZR) using HepaRG (AID 2283491)
Method in brief: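 EZR transcript levels came from Fluidigm qRT-PCR and were normalized to three housekeeping genes after 48 h chemical exposure of HepaRG cells. Dosing used an 8-point half-log series with a 100 uM top concentration in 0.5% DMSO, tested in duplicate; both directions were fitted versus vehicle.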

[4] = read-out: Cytochrome P450 3A7 (Homo sapiens) (UniProt P24462); experiment: LTEA_HepaRG_CYP3A7: Life Technologies and Expression Analysis (LTEA) Assay for CYP3A7 using HepaRG (AID 2283492)
Method in brief: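 HepaRG cells plated 48 h, then dosed in serum-free induction medium for 48 h at 8 concentrations (top 100 uM, half-log steps, 0.5% DMSO). CYP3A7 mRNA by qRT-PCR, normalised to ACTB/GAPDH/POLR2A; bidirectional fit versus DMSO.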

CYP3A5 (gene 1577) = experiment: LTEA_HepaRG_CYP3A5: Life Technologies and Expression Analysis (LTEA) Assay for CYP3A5 using HepaRG (AID 2283493)
Method in brief: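 mRNA induction or loss of CYP3A5 assessed in HepaRG after 48 h dosing, 100 uM top concentration, duplicate wells; TaqMan qRT-PCR with ACTB, GAPDH, POLR2A normalization; 0.5% DMSO as negative control.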

[5] = read-out: Fatty Acid-Binding Protein 1 (FABP1), FABP1 (gene 2168); experiment: LTEA_HepaRG_FABP1: Life Technologies and Expression Analysis (LTEA) Assay for Fatty Acid-Binding Protein 1 (FABP1) using HepaRG (AID 2283494)
Method in brief: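 Differentiated human HepaRG cells were exposed in duplicate for 48 h in serum-free induction medium to 8-point half-log concentration series topping at 100 uM in 0.5% DMSO. FABP1 mRNA measured by TaqMan qRT-PCR, normalized to ACTB/GAPDH/POLR2A; bidirectional fit versus DMSO.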

[6] = read-out: Cytochrome P450 4A22 (Homo sapiens) (UniProt Q5TCH4); experiment: LTEA_HepaRG_CYP4A22: Life Technologies and Expression Analysis (LTEA) Assay for Cytochrome P450 4A22 (CYP4A22) using HepaRG (AID 2283495)
Method in brief: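 qRT-PCR of CYP4A22 mRNA (Fluidigm TaqMan, normalized to three housekeeping genes) after 48 h chemical exposure of HepaRG cells; 8-point half-log series, top 100 uM, 0.5% DMSO vehicle. Bidirectional curve fitting vs DMSO baseline.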

[7] = read-out: Cytochrome P450 7A1 (Homo sapiens) (UniProt P22680); experiment: LTEA_HepaRG_CYP7A1: Life Technologies and Expression Analysis (LTEA) Assay for Cytochrome P450 7A1 (CYP7A1) using HepaRG (AID 2283496)
Method in brief: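 Gene expression endpoint in human HepaRG liver cells treated for 48 h with test chemicals (up to 100 uM, 0.5% DMSO). Values come from bidirectional concentration-response fitting versus DMSO.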

[8] = read-out: Glutathione S-Transferase (GSTA2), GSTA2 (gene 2939); experiment: LTEA_HepaRG_GSTA2: Life Technologies and Expression Analysis (LTEA) Assay for Glutathione S-Transferase (GSTA2) using HepaRG (AID 2283497)
Method in brief: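 Human HepaRG cells, plated 48 h, then exposed in serum-free induction medium for 48 h to eight half-log concentrations up to 100 uM in 0.5% DMSO, duplicate. GSTA2 mRNA by qRT-PCR, normalized to ACTB/GAPDH/POLR2A; bidirectional fit versus DMSO.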

[9] = read-out: growth arrest and DNA damage 45 (GADD45G), GADD45G (gene 10912); experiment: LTEA_HepaRG_GADD45G: Life Technologies and Expression Analysis (LTEA) Assay for growth arrest and DNA damage 45 (GADD45G) using HepaRG (AID 2283499)
Method in brief: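 Differentiated human HepaRG cells in serum-free induction medium were exposed for 48 h to 8 half-log concentrations up to 100 uM in 0.5% DMSO, in duplicate. GADD45G mRNA was measured by TaqMan qRT-PCR, normalised to ACTB, GAPDH and POLR2A, and fitted bidirectionally against DMSO.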

[10] = read-out: Glutamate-cysteine ligase regulatory (GCLM), GCLM (gene 2730); experiment: LTEA_HepaRG_GCLM: Life Technologies and Expression Analysis (LTEA) Assay for Glutamate-cysteine ligase regulatory (GCLM) using HepaRG (AID 2283500)
Method in brief: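 Human liver HepaRG cultures receive test chemicals for 48 hours at up to 100 uM in 0.5% DMSO. GCLM expression is measured by qRT-PCR and analysed for increases or decreases against vehicle.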

[11] = read-out: Glutathione S-transferase M3 (GSTM3), GSTM3 (gene 2947); experiment: LTEA_HepaRG_GSTM3: Life Technologies and Expression Analysis (LTEA) Assay for Glutathione S-transferase M3 (GSTM3) using HepaRG (AID 2283501)
Method in brief: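 Differentiated HepaRG cells in serum-free induction medium were exposed in duplicate for 48 h to 8 half-log concentrations up to 100 uM in 0.5% DMSO. GSTM3 mRNA was measured by TaqMan qRT-PCR, normalized to ACTB/GAPDH/POLR2A, and fitted bidirectionally versus DMSO.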

[12] = read-out: Hypoxia-inducible factor 1-alpha (Homo sapiens) (UniProt Q16665); experiment: LTEA_HepaRG_HIF1A: Life Technologies and Expression Analysis (LTEA) Assay for Hypoxia-inducible factor 1 (HIF1A) Trancription factor using HepaRG (AID 2283503)
Method in brief: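 HepaRG, 48 h exposure, 8-pt half-log series from 100 uM, 0.5% DMSO vehicle, duplicates. Readout: HIF1A transcript by qRT-PCR (Fluidigm array), housekeeping-normalised. Bidirectional curve fit vs DMSO baseline.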

[13] = read-out: 3-Hydroxy-3-Methylglutaryl-CoA Synthase 2 (HMGCS2), HMGCS2 (gene 3158); experiment: LTEA_HepaRG_HMGCS2: Life Technologies and Expression Analysis (LTEA) Assay for 3-Hydroxy-3-Methylglutaryl-CoA Synthase 2 (HMGCS2) using HepaRG (AID 2283504)
Method in brief: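 Differentiated human HepaRG cells were exposed in duplicate for 48 h in serum-free induction medium to eight concentrations (top 100 uM, half-log steps, 0.5% DMSO). HMGCS2 mRNA was quantified by TaqMan qRT-PCR, normalised to ACTB, GAPDH and POLR2A, then fitted bidirectionally against DMSO.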

[14] = read-out: Insulin Like Growth Factor 1 (IGF1), IGF1 (gene 3479); experiment: LTEA_HepaRG_IGF1: Life Technologies and Expression Analysis (LTEA) Assay for Insulin Like Growth Factor 1 (IGF1) using HepaRG (AID 2283506)
Method in brief: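 Using human HepaRG liver cells, IGF1 transcript induction or suppression is measured 48 h after dosing across eight concentrations capped at 100 uM. Values derive from bidirectional concentration-response fitting with DMSO as baseline.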

[15] = read-out: Intercellular Adhesion Molecule 1 (ICAM1), ICAM1 (gene 3383); experiment: LTEA_HepaRG_ICAM1: Life Technologies and Expression Analysis (LTEA) Assay for Intercellular Adhesion Molecule 1 (ICAM1) using HepaRG (AID 2283507)
Method in brief: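 Differentiated HepaRG cells in serum-free induction medium were exposed in duplicate for 48 h to eight half-log concentrations up to 100 uM in 0.5% DMSO. Transcript levels were measured by qRT-PCR normalized to ACTB, GAPDH and POLR2A; bidirectional fits relative to DMSO.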

HGF (gene 3082) = experiment: LTEA_HepaRG_HGF: Life Technologies and Expression Analysis (LTEA) Assay for Hepatocyte Growth Facto (HGF) using HepaRG (AID 2283505)
Method in brief: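 Differentiated human HepaRG cells in serum-free induction medium were exposed in duplicate for 48 h to eight concentrations (top 100 uM, half-log steps, 0.5% DMSO). HGF mRNA was quantified by qRT-PCR, normalized to ACTB, GAPDH and POLR2A.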

[16] = read-out: Early growth response protein 1 (EGR1) transcription factor, EGR1 (gene 1958); experiment: LTEA_HepaRG_EGR1: Life Technologies and Expression Analysis (LTEA) Assay for Early growth response protein 1 (EGR1) transcription factor using HepaRG (AID 2283490)
Method in brief: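 Differentiated human HepaRG cells in serum-free induction medium were exposed in duplicate for 48 h to eight concentrations (top 100 uM, half-log steps) in 0.5% DMSO. EGR1 mRNA was quantified by qRT-PCR, normalized to ACTB, GAPDH and POLR2A, and fitted bidirectionally versus DMSO.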

[17] = read-out: Glutamate-cysteine ligase catalytic (GCLC), GCLC (gene 2729); experiment: LTEA_HepaRG_GCLC: Life Technologies and Expression Analysis (LTEA) Assay for Glutamate-cysteine ligase catalytic (GCLC) using HepaRG (AID 2283498)
Method in brief: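 Differentiated human HepaRG cells, plated 48 h then switched to serum-free induction medium, were exposed in duplicate for 48 h to 8 half-log concentrations topping at 100 uM in 0.5% DMSO. GCLC mRNA was quantified by qRT-PCR against ACTB, GAPDH and POLR2A.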

[18] = read-out: Heat shock 70 kDa protein 1 (HSPA1A), gene 3303; experiment: LTEA_HepaRG_HSPA1A: Life Technologies and Expression Analysis (LTEA) Assay for Heat shock 70 kDa protein 1 (HSPA1A) using HepaRG (AID 2283502)
Method in brief: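 HSPA1A induction in human HepaRG liver cells is measured after 48 h of chemical treatment (100 uM maximum, 0.5% DMSO vehicle). Expression comes from qRT-PCR normalized to endogenous controls.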

Measured: AC50

Chain of Cytochrome P450 3A7 (Homo sapiens) (P24462 whole entry, looked up): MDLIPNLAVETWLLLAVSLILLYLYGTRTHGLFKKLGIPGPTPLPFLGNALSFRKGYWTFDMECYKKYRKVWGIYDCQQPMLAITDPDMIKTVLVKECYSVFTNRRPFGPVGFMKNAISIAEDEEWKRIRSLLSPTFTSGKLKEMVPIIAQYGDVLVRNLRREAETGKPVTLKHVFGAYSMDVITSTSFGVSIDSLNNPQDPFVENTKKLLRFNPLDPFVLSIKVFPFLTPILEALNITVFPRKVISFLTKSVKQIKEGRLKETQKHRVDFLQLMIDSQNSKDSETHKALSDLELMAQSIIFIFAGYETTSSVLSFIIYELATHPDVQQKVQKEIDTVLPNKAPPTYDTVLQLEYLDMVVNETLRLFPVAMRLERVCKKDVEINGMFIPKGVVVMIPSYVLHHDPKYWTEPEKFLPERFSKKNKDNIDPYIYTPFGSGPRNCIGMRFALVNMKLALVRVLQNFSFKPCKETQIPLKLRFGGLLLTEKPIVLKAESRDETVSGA
Chain of Hypoxia-inducible factor 1-alpha (Homo sapiens) (Q16665 whole entry, looked up): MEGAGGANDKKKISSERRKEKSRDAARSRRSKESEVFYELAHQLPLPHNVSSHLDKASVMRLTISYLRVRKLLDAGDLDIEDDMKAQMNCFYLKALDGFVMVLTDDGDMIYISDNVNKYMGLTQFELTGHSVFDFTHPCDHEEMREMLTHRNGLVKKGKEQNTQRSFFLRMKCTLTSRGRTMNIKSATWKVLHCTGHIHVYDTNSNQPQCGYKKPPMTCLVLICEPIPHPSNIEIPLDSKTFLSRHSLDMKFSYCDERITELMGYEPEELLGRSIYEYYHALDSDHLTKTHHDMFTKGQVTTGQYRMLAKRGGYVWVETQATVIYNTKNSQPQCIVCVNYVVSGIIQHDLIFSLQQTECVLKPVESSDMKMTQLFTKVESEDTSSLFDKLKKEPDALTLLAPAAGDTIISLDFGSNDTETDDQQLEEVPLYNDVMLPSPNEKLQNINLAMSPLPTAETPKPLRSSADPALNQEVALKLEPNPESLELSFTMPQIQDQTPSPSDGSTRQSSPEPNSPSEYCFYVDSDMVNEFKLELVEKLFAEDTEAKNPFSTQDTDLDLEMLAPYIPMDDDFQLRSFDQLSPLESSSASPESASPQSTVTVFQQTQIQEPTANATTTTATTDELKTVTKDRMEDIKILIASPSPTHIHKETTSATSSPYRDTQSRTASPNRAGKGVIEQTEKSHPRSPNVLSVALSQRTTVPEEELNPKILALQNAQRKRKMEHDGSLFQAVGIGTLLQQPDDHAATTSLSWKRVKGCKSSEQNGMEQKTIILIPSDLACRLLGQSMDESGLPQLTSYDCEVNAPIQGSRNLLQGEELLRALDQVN

Cc1c(C(=O)O)c(O)cc2c1C(=O)c1c(O)c([C@@H]3O[C@H](CO)[C@@H](O)[C@H](O)[C@H]3O)c(O)c(O)c1C2=O
not listed: HGF (gene 3082) | [16] | [17] | [18]
inactive: all other assays above

Cc1nc(-c2ccc3c(c2)CCN(CCC2CCC(NC(=O)/C=C/c4ccc(F)cc4)CC2)CC3)no1 (centres undefined)
not listed: [16] | [17] | [18]
inactive: all other assays above

Cc1ccc2ncccc2c1
not listed: [1] | [7] | [17] | [18]
inactive: all other assays above

Cc1ccc(C)c(O)c1C
not listed: [1] | [4] | HGF (gene 3082)
inactive: all other assays above

NCCO
not listed: HGF (gene 3082) | [16] | [17]
inactive: all other assays above

COCCOC[C@H](CC1(C(=O)NC2CCC(C(=O)O)CC2)CCCC1)C(=O)Oc1ccc2c(c1)CCC2 (some centres undefined)
not listed: [4] | [7] | HGF (gene 3082) | [16] | [18]
inactive: all other assays above

CN1CCCC1=O
not listed: [1]
inactive: all other assays above

OC[C@@H](O)[C@@H](O)[C@H](O)[C@H](O)CO
not listed: [1] | [7] | [17] | [18]
inactive: all other assays above

CC1=C(/C=C/C(C)=C/C=C/C(C)=C/CO)C(C)(C)CCC1
active: [2] 52.2 µM | [5] 26.3 µM | [6] 22.2 µM | [7] 21.9 µM | [8] 52.2 µM | [18] 68.4 µM | [14] 52.2 µM
not listed: [1]
inactive: all other assays above

C[Si]1(C)O[Si](C)(C)O[Si](C)(C)O[Si](C)(C)O1
not listed: [4] | HGF (gene 3082) | [16] | [17]
inactive: all other assays above

O=C(N[C@@H](Cc1ccccc1)[C@@H](O)C(=O)N1C[C@@H](O)[C@@H](O)C1)c1cc2cc(Cl)ccc2[nH]1
active: [1] 73.1 µM | [3] 9.92 µM | [4] 12.6 µM | [6] 14.3 µM | [8] 81.7 µM | [13] 89 µM
not listed: [7] | [16]
inactive: all other assays above

CN1CCN(Cc2cc(-c3ccc4[nH]c(=O)oc4c3)co2)[C@@H](c2ccc(F)cc2)C1
active: [4] 11.5 µM | [6] 50 µM | [8] 12.2 µM | [9] 71.9 µM
not listed: [1] | [18]
inactive: all other assays above

FC(F)(F)C(F)(F)C(F)(F)C(F)(F)C(F)(F)C(F)(F)CCI
not listed: [1] | [17] | [18]
inactive: all other assays above

Clc1cc(Cl)c(Cl)cc1Cl
not listed: [4] | [7] | [16]
inactive: all other assays above

Cc1oc(-c2ccccc2)nc1CCOc1cccc2c1ccn2CCC(=O)O
inactive: [2] | CYP3A5 (gene 1577) | [12]
active: [1] 79.2 µM | [3] 9.92 µM | [5] 87.6 µM | [6] 85.2 µM | [8] 81.5 µM | [9] 90.2 µM | [10] 75.8 µM | [11] 9.92 µM | [13] 83.2 µM | [14] 69.9 µM | [15] 85.6 µM

CC(=O)OCCOCCOCCOC(C)=O
not listed: [16] | [17] | [18]
inactive: all other assays above
